Read-outs that look alike come from different tables or passages of the source.

One test relates to CSNK1G1. The settings on record: concentration: 1 μM,replicates: in singlicate; n = 1.
In the next test the test system is CSNK1G2. Particulars: concentration: 1 μM,replicates: in singlicate; n = 1.
The subject of another test is CSNK1G3. The settings on record: concentration: 1 μM,replicates: in singlicate; n = 1.
A further test concerns CSNK2A1. Particulars: n = 1.
The test system of another test is CSNK2A2. Particulars: n = 1.
The next test has as its system T1, CTK.
T1 construct: gene MATK
Particulars: concentration: 1 μM,replicates: in singlicate; n = 1.

Another test concerns DAPK1. The settings on record: concentration: 1 μM,replicates: in singlicate; n = 1.
For the next test, the system named is DAPK2. The settings on record: concentration: 1 μM,replicates: in singlicate; n = 1.
The subject of the next test is DAPK3. The settings on record: concentration: 1 μM,replicates: in singlicate; n = 1.
The next test has as its system T2, DCAMKL1.
T2 construct: gene DCLK1
The settings on record: concentration: 1 μM,replicates: in singlicate; n = 1.

The test system of the next test is T3, DCAMKL2.
T3 construct: gene DCLK2
Particulars: concentration: 1 μM,replicates: in singlicate; n = 1.

The test system of another test is T4, DCAMKL3.
T4 construct: gene DCLK3
The settings on record: concentration: 1 μM,replicates: in singlicate; n = 1.

In another test the test system is DDR1. The settings on record: concentration: 1 μM,replicates: in singlicate; n = 1.
A further test relates to DDR2. The settings on record: concentration: 1 μM,replicates: in singlicate; n = 1.
For the next test, the system named is T5, DLK.
T5 construct: gene MAP3K12
Particulars: concentration: 1 μM,replicates: in singlicate; n = 1.

Another test has as its system T6, DMPK2.
T6 construct: gene CDC42BPG
The settings on record: concentration: 1 μM,replicates: in singlicate; n = 1.

The test system of a further test is DMPK. The settings on record: concentration: 1 μM,replicates: in singlicate; n = 1.
Another test relates to T7, DRAK1.
T7 construct: gene STK17A
Particulars: concentration: 1 μM,replicates: in singlicate; n = 1.

The test system of another test is T8, DRAK2.
T8 construct: gene STK17B
Particulars: n = 1.

In a further test the test system is DYRK1A. Particulars: concentration: 1 μM,replicates: in singlicate; n = 1.
Where [1] appears, read: concentration: 1 μM,replicates: in singlicate.
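Further: KINOMEscan kinase panel screen.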

As to `C[C@@H](Oc1cc(-n2cnc3cc(-c4cnn(C)c4)ccc32)sc1C(N)=O)c1ccccc1Cl` [GSK580432], the “%Inh” value was determined as 30% in the test on CSNK1G1; 0% with CSNK1G2; 15% in the test on CSNK1G3; 7% with CSNK2A1 (setting [1]); 67% in the test with CSNK2A2 (setting [1]); 0% in the test with CTK. Besides, the “%Inh” value is on record as 75% with DAPK1; 43% in the test with DAPK2; 34% in the test on DAPK3; 10% with DCAMKL1; 10% in the test with DCAMKL2; 0% in the test on DCAMKL3. Moreover, the “%Inh” value in the test with DDR1 came out at 42%; in the test on DDR2, 3%; in the test with DLK, 29%; in the test on DMPK2 it was 1%; in the test on DMPK, 45%; with DRAK1, 6%. Moreover, the “%Inh” value is reported as 15% in the test with DRAK2 (setting [1]) and 18% in the test with DYRK1A.
As for `O=C1NCCc2[nH]c(-c3ccncc3)cc21`, the “%Inh” value in the test on CSNK1G1 is given as 51%; in the test on CSNK1G2, 93.7%; with CSNK1G3 it was 83%; in the test on CSNK2A1 (setting [1]), 64%; with CSNK2A2 (setting [1]), 59%; in the test on CTK, 24%. Also, the “%Inh” value in the test on DAPK1 turned out to be 77%; in the test on DAPK2, 66%; in the test with DAPK3, 81%; in the test on DCAMKL1, 16%; in the test on DCAMKL2, 0%; in the test with DCAMKL3 it was 91.8%. Moreover, the “%Inh” value with DDR1 is listed as 17%; with DDR2, 0%; with DLK, 8%; in the test on DMPK2 it was 0%; with DMPK it was 13%; in the test with DRAK1 it was 97.2%. The “%Inh” value worked out at 100% in the test on DRAK2 (setting [1]) and 99.7% with DYRK1A.
Take `COc1cc2ncn(-c3cc(OCC4CCCCC4)c(C(N)=O)s3)c2cc1OC` [GSK204559]: the “%Inh” value is 12% in the test with CSNK1G1; 9% in the test with CSNK1G2; 32% with CSNK1G3; 1% in the test on CSNK2A1 (setting [1]); 22% in the test with CSNK2A2 (setting [1]); 0% with CTK. Moreover, the “%Inh” value in the test with DAPK1 worked out at 35%; in the test with DAPK2, 30%; with DAPK3, 64%; in the test on DCAMKL1 it was 2%; in the test with DCAMKL2, 25%; in the test with DCAMKL3, 0%. The “%Inh” value in the test on DDR1 amounted to 0%; in the test with DDR2, 0%; in the test with DLK it was 31%; with DMPK2, 7%; with DMPK it was 0%; in the test on DRAK1, 0%. In addition, the “%Inh” value with DRAK2 (setting [1]) came to 0%; in the test on DYRK1A it was 21%.
For the compound `CCOC(=O)N1CCC(n2cnc(-c3ccc(F)cc3)c2-c2ccnc(N)n2)CC1` [SB-219952], the “%Inh” value was 4% in the test on CSNK1G1; 12% in the test on CSNK1G2; 0% in the test on CSNK1G3; 19% with CSNK2A1 (setting [1]); 9% with CSNK2A2 (setting [1]); 0% with CTK. The “%Inh” value with DAPK1 is recorded as 25%; with DAPK2, 0%; in the test on DAPK3 it was 0%; with DCAMKL1, 22%; in the test with DCAMKL2, 15%; in the test on DCAMKL3 it was 18%. In addition, the “%Inh” value turned out to be 83% with DDR1; 60% in the test with DDR2; 0% in the test on DLK; 39% in the test with DMPK2; 22% in the test on DMPK; 0% in the test on DRAK1. Moreover, the results for the “%Inh” value with DRAK2 (setting [1]) and with DYRK1A were 0% and 2%, respectively.
As to `COc1cccc(CNC(=O)NC2CCN(c3ccnc(Nc4cc(OC)c(OC)c(OC)c4)n3)C2)c1` (centres unmarked) [GSK1379765], the “%Inh” value in the test on CSNK1G1 stood at 0%; in the test on CSNK1G2, 0%; in the test with CSNK1G3, 27%; with CSNK2A1 (setting [1]) it was 3%; with CSNK2A2 (setting [1]) it was 0%; in the test with CTK it was 0%. Moreover, the “%Inh” value is recorded as 0% in the test on DAPK1; 0% with DAPK2; 14% with DAPK3; 19% in the test on DCAMKL1; 8% with DCAMKL2; 0% in the test on DCAMKL3. The “%Inh” value in the test with DDR1 is on record as 1%; in the test with DDR2, 19%; with DLK, 61%; with DMPK2, 69%; in the test with DMPK it was 0%; with DRAK1, 0%. Further, the “%Inh” value stood at 0% in the test on DRAK2 (setting [1]) and 19% with DYRK1A.
As for `CC(=O)Nc1ccc(-c2cc3ncnc(SCC(=O)O)c3s2)cc1`, the “%Inh” value came to 15% in the test with CSNK1G1; 0% with CSNK1G2; 8% in the test on CSNK1G3; 75% in the test on CSNK2A1 (setting [1]); 68% in the test with CSNK2A2 (setting [1]); 14% with CTK. The “%Inh” value turned out to be 23% in the test on DAPK1; 8% in the test on DAPK2; 9% in the test with DAPK3; 0% in the test with DCAMKL1; 24% in the test on DCAMKL2; 12% in the test with DCAMKL3. Also, the “%Inh” value was 0% with DDR1; 10% with DDR2; 2% in the test on DLK; 0% in the test with DMPK2; 7% with DMPK; 97.9% in the test on DRAK1. The entries for the “%Inh” value with DRAK2 (1 µM) and in the test with DYRK1A were 100% and 66%, respectively.
In the case of `NC(=O)Nc1sc(-c2ccc(F)cc2)cc1C(N)=O` [GW789449], the “%Inh” value with CSNK1G1 is recorded as 0%; in the test on CSNK1G2, 0%; with CSNK1G3, 0%; with CSNK2A1 (setting [1]), 49%; in the test on CSNK2A2 (setting [1]) it was 81%; with CTK it was 22%. Moreover, the “%Inh” value with DAPK1 came out at 32%; in the test on DAPK2, 0%; in the test on DAPK3 it was 38%; in the test with DCAMKL1, 0%; in the test on DCAMKL2 it was 0%; with DCAMKL3, 0%. In addition, the “%Inh” value was 11% in the test on DDR1; 39% in the test on DDR2; 38% with DLK; 0% in the test on DMPK2; 0% in the test on DMPK; 43% in the test with DRAK1. For the same compound, the entries for the “%Inh” value with DRAK2 (setting [1]) and with DYRK1A were 70% and 23%, respectively.
With `COc1cccc(OC)c1C(=O)Nc1cccc(-c2nn3ccccc3c2-c2ccnc(Nc3cccc(F)c3)n2)c1` [GSK361065], the “%Inh” value was 14% in the test on CSNK1G1; 17% in the test on CSNK1G2; 3% with CSNK1G3; 0% in the test with CSNK2A1 (1 µM); 23% in the test on CSNK2A2 (1 µM); 21% with CTK. For the same compound, the “%Inh” value in the test on DAPK1 is 10%; in the test on DAPK2, 6%; in the test on DAPK3 it was 0%; with DCAMKL1 it was 16%; in the test with DCAMKL2, 0%; with DCAMKL3, 16%. For the same compound, the “%Inh” value in the test with DDR1 was found to be 99.3%; with DDR2, 57%; with DLK, 0%; with DMPK2 it was 84%; in the test on DMPK, 2%; with DRAK1 it was 12%. Besides, the “%Inh” value was determined as 12% with DRAK2 (setting [1]) and 0% in the test on DYRK1A.
For `COc1ccc(Nc2nccc(N3CCC(NC(=O)c4cccc(C#N)c4)C3)n2)cc1` (centres unmarked) [GSK1379730], the “%Inh” value in the test with CSNK1G1 came to 3%; in the test with CSNK1G2, 0%; with CSNK1G3, 0%; with CSNK2A1 (setting [1]) it was 0%; in the test on CSNK2A2 (setting [1]) it was 0%; in the test on CTK, 0%. For the same compound, the “%Inh” value in the test on DAPK1 stood at 0%; in the test on DAPK2, 0%; in the test on DAPK3, 4%; in the test on DCAMKL1 it was 8%; with DCAMKL2 it was 0%; in the test with DCAMKL3, 0%. Also, the “%Inh” value is listed as 0% in the test on DDR1; 12% in the test with DDR2; 40% with DLK; 0% in the test on DMPK2; 0% in the test on DMPK; 2% in the test on DRAK1. Moreover, the figures for the “%Inh” value in the test on DRAK2 (setting [1]) and in the test with DYRK1A were 0% and 22%, respectively.
Take `CC(C)c1nc(-c2cccc(NS(=O)(=O)c3ccccc3)c2)c(-c2ccnc(Nc3ccc4c(c3)CN(C)CC4)n2)s1` [GSK1649598]: the “%Inh” value in the test on CSNK1G1 was 19%; with CSNK1G2 it was 0%; in the test with CSNK1G3, 28%; with CSNK2A1 (setting [1]), 0%; in the test with CSNK2A2 (setting [1]), 9%; with CTK, 5%. The “%Inh” value with DAPK1 was 30%; with DAPK2 it was 55%; with DAPK3, 21%; in the test on DCAMKL1, 0%; in the test with DCAMKL2, 17%; in the test with DCAMKL3, 17%. The “%Inh” value turned out to be 100% in the test with DDR1; 42% with DDR2; 69% with DLK; 61% with DMPK2; 0% with DMPK; 0% with DRAK1. Besides, the “%Inh” value with DRAK2 (setting [1]) was found to be 0%; in the test on DYRK1A it was 4%.

Values taken from PMC5540273 (PLoS ONE, 2017).
